Compound activity: PubChem BioAssay, several laboratories
The list is not random: actives were taken first. Their share in the collection is about 2.9%.
FAS TE block: FAS thioesterase domain inhibitors, primary screen, biochemical, fluorescence intensity, uHTS. Fatty acid synthase (Homo sapiens), P49327. recombinant FAS-TE, OMFH fluorogenic substrate, fluorescence endpoint. inhibition, % at 15 µM. 0.67% of 360,000 active. AID 602261, 2012;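 active = compounds whose normalised, plate-corrected inhibition of enzyme fluorescence in the single-dose primary screen is 50% or more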
SMARCA2 act: SMARCA2 (BRM) function activators, primary screen, cell-based, luminescence, high throughput. MG213 cells, MMTV-luciferase reporter, dexamethasone, overnight. activation, % at 9.1 µM. 1% of 370,000 active; in the data active = activation above about 7.8%
FXN GAA850 act: FXN promoter activators, primary screen, cell-based, luciferase luminescence, HEK293 lucGAA850. HEK293 lucGAA850 FXN promoter luciferase reporter, 24 h; percent of 10 µM SAHA response. activation, % at 6 µM. 0.56% of 360,000 active;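 active = activation above the average of all compounds screened plus 3 SD, cutoff fixed separately per campaign, cut at about 7.5% in these data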
proKLK7 act: proKLK7 zymogen activators, primary screen, biochemical, fluorescence intensity | purified proKLK7, EDANS-DABCYL substrate fluorescence; 100% is mature enzyme control, 0% vehicle | 0.9% of 370,000 active | Kallikrein-7 (Homo sapiens), P49862 | AID 652039, 2013 | activation, % at 7 µM;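 active = activation above the mean of all tested compounds plus 3 SD, computed per campaign excluding outliers beyond control limits, cut at about 13% in these data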
SMARCA2 act conf: SMARCA2 (BRM) function activators, confirmation, cell-based, luminescence, triplicate. shares compounds with SMARCA2 act. activation, % at 9.1 µM. 30% of 3,500 active. MG213 cells, MMTV-luciferase with dexamethasone, overnight; MG213 cells expressing E1A, Rb sequestered; DMSO wells 0%, reference activator 100%;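 active = activation above its plate's cutoff, the mean activation of tested wells plus 3 SD, cut at about 7.9% in these data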
GAL4-VP16 Luc: GAL4-VP16 luciferase reporter activation, counter-screen for SMARCA2 (BRM) activator project, cell-based, pG5luc, luminescence, high throughput; shares compounds with SMARCA2 act; HEK293 GAL4-VP16 pG5luc reporter; scaled: DMSO wells 0%, SAHA wells 100%; activation, % at 9.1 µM; 41% of 3,500 active; AID 686939, 2013;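 active = activation above the solvent-only control well mean plus 3 SD, averaged across control plates, cut at about 5.2% in these data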
Of the large screens only hits and unclear results are named; the others gave an inactive call (follow-up assays come after a bar, where shown); ! = a repeat was not active.

Cc1ccc(NC(=O)c2ccccc2Cl)c(Cl)c1	SMARCA2 act 13 | SMARCA2 act conf 11 | GAL4-VP16 Luc 5.5
CN1CCN(c2ccc(-c3cc(NC=O)c4ncc(-c5ccc(F)cc5)n4c3)cc2)CC1	SMARCA2 act 10 | SMARCA2 act conf 14 | GAL4-VP16 Luc 12
CCc1ccc2oc(C(=O)N3CCN(c4ccccc4OC)CC3)cc(=O)c2c1	none
COc1ccc(CCNC(=O)CCn2c(=O)c3cccn3c3cccnc32)cc1OC	SMARCA2 act 12 | SMARCA2 act conf 7.9 | GAL4-VP16 Luc inactive
COc1ccc(OC)c(S(=O)(=O)N2CCC(C(=O)Nc3cccc(C)c3C)CC2)c1	SMARCA2 act 8.4 | SMARCA2 act conf inactive | GAL4-VP16 Luc inactive
CCOC(=O)COc1ccccc1C1Nc2ccccc2C(=O)N1c1cccc(Cl)c1 (stereo unspecified)	SMARCA2 act 8.2 | SMARCA2 act conf inactive | GAL4-VP16 Luc 6.0
Cc1ccccc1NC(=O)CSc1nc2scc(C)c2c(=O)[nH]1	none
CCN1CCN(Cc2ccc(NC(=O)c3cc(NC(=O)c4cnnc5ccccc45)cc(OC)c3)cc2C(F)(F)F)CC1	SMARCA2 act 14! | SMARCA2 act conf 8.7 | GAL4-VP16 Luc inactive
Cc1ccccc1C1c2[nH]c3ccccc3c2CCN1C(=O)c1ccc(=O)n(C)n1 (stereo unspecified)	SMARCA2 act 9.6 | SMARCA2 act conf inactive | GAL4-VP16 Luc inactive
CCN1C(=O)[C@H]2[C@@H](c3ccc(C)cc3)N3C(=O)N(c4ccc(C(F)(F)F)cc4)C(=O)[C@@]3(CC(C)C)[C@H]2C1=O	none
COc1ccc(C2=NN(C(=O)CSc3ncccn3)C(c3ccc(C)cc3)C2)cc1 (stereo unspecified)	none
COc1ccc(-c2nnc(SCC(=O)Nc3cccc(Cl)c3)o2)cc1	SMARCA2 act 12 | SMARCA2 act conf inactive | GAL4-VP16 Luc 7.2
COc1cccc(-c2cnc3c(NC=O)cc(-c4ccc(O)c(OC)c4)cn23)c1	none
COC(=O)CCc1c(COC(C)=O)[nH]c(C(=O)OCc2ccccc2)c1C	none
COc1ccc2sc(-c3ccc(S(C)(=O)=O)cc3)c(C(=O)NCCCN3CCCC3=O)c2c1	none
CN(C)c1ccc(/C=C2\CCCc3c2nc2ccccc2c3C(=O)O)cc1	SMARCA2 act 9.6 | SMARCA2 act conf inactive | GAL4-VP16 Luc 5.5
Cc1ccc(-c2nnnn2CS(=O)(=O)c2ccccc2)cc1	none
Cc1nn2c(-c3ccccc3)c(-c3ccccc3)nc2[nH]c1=O	none
CCc1cccc(CC)c1NC(=O)CN1C2CCCC1CC(NC(=O)Nc1cccc(OC)c1)C2 (stereo unspecified)	SMARCA2 act 11 | SMARCA2 act conf inactive | GAL4-VP16 Luc inactive
COc1ccc(CN=C2NC(=O)CC(C(=O)Nc3ccc(F)cc3)S2)cc1 (stereo unspecified)	SMARCA2 act 8.3 | SMARCA2 act conf inactive | GAL4-VP16 Luc inactive
Cn1ccnc1C(O)c1ccccc1 (stereo unspecified)	none
Cc1c(-c2ccccc2)nc2ccccc2c1C(=O)NCc1cccs1	SMARCA2 act 8.1 | SMARCA2 act conf inactive | GAL4-VP16 Luc inactive
Nc1ccc2c(c1)C(=O)c1ccccc1C2=O	SMARCA2 act 12 | SMARCA2 act conf 9.1 | GAL4-VP16 Luc 9.0
CN(C)S(=O)(=O)c1ccc(NC(=O)CCNC(=O)c2ccco2)cc1	none
COc1ccc(C(=O)OCCN2C(=O)c3ccccc3C2=O)cc1OC	none
Cc1ccc(CNC(=O)CCS(=O)(=O)c2ccc(C)cc2)cc1	SMARCA2 act 10 | SMARCA2 act conf inactive | GAL4-VP16 Luc inactive
CCc1cccc2c(C(=O)COC(=O)c3c(C)noc3C)c[nH]c12	SMARCA2 act 8.6 | SMARCA2 act conf inactive | GAL4-VP16 Luc inactive
Nc1nonc1N1CCCCC1	none
Cc1ccc2nc(NC(=S)NC(=O)c3ccco3)sc2c1	SMARCA2 act 17 | SMARCA2 act conf 9.5 | GAL4-VP16 Luc 15
Cn1c(=O)oc2cc(S(=O)(=O)N3CCCC(C(=O)N4CCc5ccccc5C4)C3)ccc21 (stereo unspecified)	none
CC(C)(C(=O)c1ccccc1)/[N+]([O-])=C/c1ccc(F)cc1	SMARCA2 act 9.8 | SMARCA2 act conf inactive | GAL4-VP16 Luc inactive
CCN(CC)CCNc1ncnc2c1sc1nc(N3CCCC3)c3c(c12)CC(C)(C)OC3	SMARCA2 act 8.3 | SMARCA2 act conf inactive | GAL4-VP16 Luc inactive
CCOC(=O)C1CCCN(S(=O)(=O)c2ccc3c4c(cccc24)C(=O)N3CC)C1 (stereo unspecified)	none
CCC1(C)Cc2ccccc2-c2nc(NCCO)n(-c3ccc(C)cc3)c(=O)c21 (stereo unspecified)	none
Cc1nc2ccc(Cl)cc2nc(C)/c1=N\O	SMARCA2 act 8.1 | SMARCA2 act conf 9.7 | GAL4-VP16 Luc 8.7
Cc1ccc(Cn2c(CN3CCN(C(=O)c4ccco4)CC3)nc3c2c(=O)n(C)c(=O)n3C)cc1	none
CCCN(CCC)c1nc2ccccc2nc1C(C#N)C(=O)OCCOC (stereo unspecified)	none
NC(=O)N/C=C1\CCCOC1=O	none
CCOC(=O)c1csc(-c2ccc(COC(=O)c3ccccc3)o2)n1	none (no result: SMARCA2 act, FXN GAA850 act, proKLK7 act)
C[C@H](O)[C@H](O)[C@H]1CNc2nc(N)[nH]c(=O)c2N1	none
COCC(=O)Nc1c(C(=O)Nc2cccc(OC)c2)oc2ccccc12	SMARCA2 act 10 | SMARCA2 act conf 12 | GAL4-VP16 Luc 6.2
CN(C(=O)/C=C/c1cnc2ccccc2c1)C1CCCCC1	SMARCA2 act 9.9 | SMARCA2 act conf 12 | GAL4-VP16 Luc 11
O=C(O)c1ccc2nc(-c3ccccc3)sc2c1	none
CCc1nnc(NC(=O)CSc2nnc(-c3ccoc3C)n2-c2cccc(C)c2)s1	none
COc1ccc(-c2cc(COc3ccccc3)on2)cc1	SMARCA2 act 8.4 | SMARCA2 act conf inactive | GAL4-VP16 Luc 7.2
C[C@H](O)[C@@H]1CN2CCc3c([nH]c4cccc(-c5ccccc5)c34)[C@@H]2C[C@@H]1N(C)C(=O)C1CCCCC1	SMARCA2 act 9.7 (no result: FAS TE block, FXN GAA850 act) | SMARCA2 act conf inactive | GAL4-VP16 Luc inactive
Cn1c(SCC(=O)Nc2nnc(-c3ccccc3)o2)nnc1C1CC1	none
Cc1ccc(N2Cc3ccccc3C2=O)cc1	SMARCA2 act 10 | SMARCA2 act conf inactive | GAL4-VP16 Luc inactive
COc1ccc(C(=O)N/N=C(\C)Cn2cnc([N+](=O)[O-])n2)cc1	SMARCA2 act 13 | SMARCA2 act conf inactive | GAL4-VP16 Luc inactive
COC(=O)c1ccc(S(=O)(=O)N2CCN(CCO)CC2)n1C	none
COc1cccc(NC(=O)c2oc3ccccc3c2NC(C)=O)c1	none (no result: SMARCA2 act, proKLK7 act)
CC(=O)c1cccc(-c2ccnc3c2CC(C(=O)NCc2ccc(N4CCN(C)CC4)cc2)O3)c1 (stereo unspecified)	SMARCA2 act 8.7 | SMARCA2 act conf inactive | GAL4-VP16 Luc inactive
N#CC1(Nc2ccc(-c3ccc(NC4(C#N)CCCC4)cc3)cc2)CCCC1	none
CCCCN(C(=O)C1CCCC1)C1CCS(=O)(=O)C1 (stereo unspecified)	none
